Test [1] in a line: NCI Yeast Anticancer Drug Screen. Data for the rad50 strain (AID 155).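 Also: 0% = growth of vehicle-only cultures of the same strain.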 The note with it: S. cerevisiae rad50 strain growth inhibition; at 50.0 µM; stronger effect = higher value. In short, it runs like this:
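Growth of the mutant yeast was measured after compound exposure and referenced to vehicle-treated cultures.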

Test [2] can be described thus: NCI Yeast Anticancer Drug Screen. Data for the mec2-1 strain (AID 157). The conditions noted are these: S. cerevisiae mec2-1 strain, at 50.0 µM, stronger effect = higher value. In short, it runs like this:
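mec2-1 yeast strain, carrying an alteration in DNA damage repair or cell cycle control, was exposed to compounds; growth inhibition was measured relative to vehicle-treated controls.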

Test [3] in a line: NCI Yeast Anticancer Drug Screen. Data for the sgs1 mgt1 strain (AID 161).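 Also: 0% = growth of cultures given vehicle only.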 The note with it: S. cerevisiae sgs1 mgt1 strain, at 50.0 µM, stronger effect = higher value. In short, it runs like this: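 Percent growth inhibition was derived by comparing compound-exposed mutant yeast with vehicle-exposed cultures. The strain carries alterations in DNA damage repair.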
The nature of test [4]: NCI Yeast Anticancer Drug Screen. Data for the cln2 rad14 strain (AID 165).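 Also: 0% = growth equal to vehicle treated cultures.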 The note with it: S. cerevisiae cln2 rad14 strain, at 50.0 µM, stronger effect = higher value. In short, it runs like this:
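Yeast carrying cln2 and rad14 alterations (cell cycle control and DNA damage repair) were exposed to compounds. Growth inhibition was measured against vehicle-treated controls.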

Test [5] can be described thus: NCI Yeast Anticancer Drug Screen. Data for the bub3 strain (AID 167). The conditions noted are these: S. cerevisiae bub3 mutant strain, at 50.0 µM, stronger effect = higher value. A digest of the protocol: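 Whole-cell yeast assay. The mutant strain was incubated with compounds, and growth inhibition was determined by comparison with vehicle-treated cells.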
A short description of test [6]: NCI Yeast Anticancer Drug Screen. Data for the mlh1 rad18 strain (AID 175). The conditions noted are these: S. cerevisiae mlh1 rad18 strain growth inhibition; at 50.0 µM; stronger effect = higher value. A digest of the protocol:
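Growth inhibition of the yeast strain was measured after compound exposure and expressed relative to vehicle-treated controls. The strain carries defined defects in DNA damage repair.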

About 79,000 compounds went through this panel and 15% of them were active in at least one assay; those are over-represented in the sample as a whole. A number with no mark means an inactive call. Active and inactive are the calls of the source. Rule as the data show it: active = growth inhibition above about 70%; inactive = the rest.

In the case of `COc1ccc(CCCCC(=O)O)cc1`, the growth inhibition in test [1] was -12.1%; in test [2], -3.4%; in test [3] it was -0.65%; in test [4], -2.7%; in test [5], -7.55%; in test [6], -9.1%.
Turning to `O=[N+]([O-])/C(C(Cl)=C(Cl)Cl)=C(\SCc1ccccc1)N1CCCCC1`, the growth inhibition in test [1] was -25.6%; in test [2] it was -8.1%; in test [3] it was 6.75%; in test [4] it was 19.4%; in test [5], 31.7%; in test [6] it was 14.6%.
Turning to `CS/N=C(/c1ccc(/C(=N/SC)N(C)C)cc1)N(C)C`, the growth inhibition in test [1] is 0.9%; in test [2] it was -8.5%; in test [3], 8.8%; in test [4], -5.35%; in test [5] it was -24.4%; in test [6], 5.75%.
Regarding `NC(=S)n1nc(-c2ccccc2)c(N=Nc2cccc([N+](=O)[O-])c2)c1-c1ccccc1`, the growth inhibition in test [1] is 32.9%; in test [2], 7.5%; in test [3], 31.1%; in test [4] it was 19.6%; in test [5] it was 0.1%; in test [6] it was 10.8%.
Turning to `O=C1C=CC(=NN=c2c3ccccc3oc3ccccc23)C=C1`, the growth inhibition in test [1] was -11.3%; in test [2], -3.35%; in test [3] it was 4%; in test [4], -20.9%; in test [5], 12.7%; in test [6], 0.1%.
In the case of `CCN(CC)CCOCCN(CC)CC`, the growth inhibition in test [1] is 4.15%; in test [2], -2.2%; in test [3], -5.25%; in test [4], -44.8%; in test [5], 0.1%; in test [6] it was 9.55%.
As for `Cc1c(O)cccc1C(=O)C[n+]1ccccc1`, the growth inhibition in test [1] was 3.85%; in test [2], -8%; in test [3], 10.8%; in test [4] it was -24.9%; in test [5], -6.9%; in test [6], 1.25%.
For `COc1ccc2c(c1O)-c1c(OC)c(OC)cc3c1[C@H](C2)[N+](C)(C)CC3`, the growth inhibition is -9% in test [1]; -12.2% in test [2]; 11.2% in test [3]; 1.65% in test [4]; -1.1% in test [5]; -53.4% in test [6].
As for `C[N+](C)(C)CC(=O)NC(=O)N/N=C\C(CC#N)CN(Cc1ccccc1)Cc1ccccc1` (configuration not stated), the growth inhibition in test [1] was 23.5%; in test [2], 13.7%; in test [3] it was 19.1%; in test [4], 10.6%; in test [5], 2.35%; in test [6] it was 12.2%.
For `COc1ccc(C2S/C(=C\c3ccccc3)C(=O)N2NC(=O)Cc2ccccc2)cc1` (configuration not stated), the growth inhibition in test [1] is -12.8%; in test [2], -54.2%; in test [3], -7.5%; in test [4] it was -69.7%; in test [5], -18.6%; in test [6] it was -12%.
For `CCOC(=O)C1/C(=C\O)C(=O)c2cc(OC)c(OC)cc2C1c1ccc(OC)c(OC)c1` (configuration not stated), the growth inhibition in test [1] was -0.5%; in test [2] it was 0.9%; in test [3], 20.6%; in test [4], 8.35%; in test [5], -5.95%; in test [6] it was 21.9%.
As for `O=C(O)C1CC=CCC1C(=O)Nc1cccc(O)c1` (configuration not stated), the growth inhibition in test [1] is -16.9%; in test [2], -30.8%; in test [3] it was -51.7%; in test [4], 38.5%; in test [5], -40%; in test [6], 6.25%.
With `Cc1[nH]c2ccccc2c1C1=CC(=O)c2ccccc2C1=O`, the growth inhibition was 8.55% in test [1]; 18% in test [2]; 21.6% in test [3]; 2.6% in test [4]; -1% in test [5]; 13.8% in test [6].
Consider `CC(C)=NNC(=S)NC12CC3CC(CC(C3)C1)C2`, for which the growth inhibition is 29.4% in test [1]; 39.3% in test [2]; 25.1% in test [3]; -8.7% in test [4]; 48.7% in test [5]; 35% in test [6].
For `CCOC(=O)C1=C(O)c2ccc(OC)cc2C(=O)C1=O`, the growth inhibition in test [1] was -5.5%; in test [2] it was -10.5%; in test [3] it was 12.7%; in test [4], 2.05%; in test [5] it was -9%; in test [6] it was 0.3%.
On to `Cc1ccccc1S(=O)(=O)NC1c2ccccc2Oc2ccccc21`, for which the growth inhibition in test [1] is -9.85%; in test [2], -3.7%; in test [3] it was -5.3%; in test [4] it was -12.1%; in test [5], 2.5%; in test [6], -7.9%.
Regarding `CC(C)(CCC(=O)O)C(=O)O`, the growth inhibition in test [1] was -4.15%; in test [2], -34.1%; in test [3] it was -30.5%; in test [4], 4.95%; in test [5] it was -32.9%; in test [6], -2.9%.
For `CCCCCCC(=O)/C=C/c1cccc(OCc2cccc(Cl)c2)c1`, the growth inhibition was 24.4% in test [1]; 16.8% in test [2]; 19.1% in test [3]; 16.8% in test [4]; 1.55% in test [5]; 4.65% in test [6].
Turning to `CCCCCNc1ccnc(=O)[nH]1`, the growth inhibition is 11.8% in test [1]; 6.8% in test [2]; 2% in test [3]; -39.5% in test [4]; -12.9% in test [5]; -12.7% in test [6].
Turning to `CCCC/C(C)=N/NC(N)=S`, the growth inhibition is 2.3% in test [1]; -4.3% in test [2]; -4.3% in test [3]; -2.65% in test [4]; -15.9% in test [5]; 1.9% in test [6].
As for `c1ccc(Nc2nnc(-c3nsc4ccccc34)o2)cc1`, the growth inhibition is -34.5% in test [1]; -40.9% in test [2]; -42.8% in test [3]; -1.4% in test [4]; -31.9% in test [5]; -35.9% in test [6].
Turning to `O=C(O)C(Oc1ccc(Cl)cc1Cl)C(Oc1ccc(Cl)cc1Cl)C(=O)O` (configuration not stated), the growth inhibition in test [1] was -3.95%; in test [2], -4.1%; in test [3] it was -9.95%; in test [4] it was -15.5%; in test [5] it was 1.75%; in test [6], 3.75%.
As to `CCOC(=O)C(NC(=O)Nc1ccccc1F)(OC)C(F)(F)F` (configuration not stated), the growth inhibition in test [1] was -23.1%; in test [2], -38.3%; in test [3] it was -75.4%; in test [4] it was -4.3%; in test [5], -28%; in test [6] it was -59.6%.
With `Nc1c2cc3c(cc2c[n+]2ccc4ccccc4c12)OCO3`, the growth inhibition is 38.9% in test [1]; 44% in test [2]; 32.6% in test [3]; 19.9% in test [4]; 43.9% in test [5]; 54.5% in test [6].
Regarding `Cc1cccc(C(=O)OCc2ccccc2CN2CCCCC2)c1`, the growth inhibition in test [1] is -5.15%; in test [2], -9.75%; in test [3] it was -12.9%; in test [4] it was -21.6%; in test [5], 2.85%; in test [6] it was -3.6%.
In the case of `COc1ccc(NC(=O)c2cc3ccccc3cc2OC(=O)NC(C)(C)C)cc1`, the growth inhibition in test [1] is -12.5%; in test [2], -13.3%; in test [3], -7.15%; in test [4], 2.5%; in test [5], -0.15%; in test [6], -32.8%.
Take `C(#[C][Sn]([c]1ccccc1)([c]1ccccc1)[c]1ccccc1)c1ccccc1`: the growth inhibition in test [1] was 98.3% (active); in test [2], 95.5% (active); in test [3], 97.8% (active); in test [4], 98.5% (active); in test [5] it was 98.8% (active); in test [6], 98.6% (active).
Consider `CC(C)(C)CC(C)(C)NCc1ccc(Cl)cc1`, for which the growth inhibition in test [1] is 78.6% (active); in test [2] it was 45%; in test [3] it was 61.3%; in test [4] it was 40.2%; in test [5], 65.6%; in test [6] it was 60.6%.
For the compound `C=C1C(=O)OC2CC3(C)C=CC(=O)C(=C)C3CC12` (configuration not stated), the growth inhibition is 6.75% in test [1]; 20.6% in test [2]; 34.4% in test [3]; 39.9% in test [4]; 26.8% in test [5]; 23.4% in test [6].
For `COc1ccccc1NC(=O)OCc1ccco1`, the growth inhibition was 2.55% in test [1]; -6.9% in test [2]; 28.6% in test [3]; -65.2% in test [4]; 3.35% in test [5]; 6.85% in test [6].
As for `C=CCC(C(=O)NC(N)=O)c1ccccc1` (configuration not stated), the growth inhibition in test [1] is 3.9%; in test [2] it was -7.65%; in test [3] it was -11.3%; in test [4], 19.5%; in test [5], 8.05%; in test [6], 0.35%.
Turning to `O=S(=O)(CCS(=O)(=O)c1ccccc1)c1ccccc1`, the growth inhibition in test [1] is -11.4%; in test [2] it was -10.2%; in test [3], -22.9%; in test [4] it was -41.5%; in test [5], -15.3%; in test [6], -0.1%.
As for `O=C(SCSC(=O)c1ccccc1)c1ccccc1`, the growth inhibition in test [1] was -11.3%; in test [2], 10.9%; in test [3], -4.75%; in test [4], -18.5%; in test [5] it was 32.8%; in test [6], 2%.
With `N#CCCn1c(CCC(=O)Nc2ccc(Cl)cc2Cl)n[nH]c1=S`, the growth inhibition was -8.4% in test [1]; 0.65% in test [2]; -6.05% in test [3]; 13.6% in test [4]; 1.7% in test [5]; 2.45% in test [6].
With `C[n+]1ccc(/C=C/c2ccc(O)c3ncccc23)c2cccc(O)c21`, the growth inhibition in test [1] is 38.5%; in test [2], 41.8%; in test [3] it was 37.9%; in test [4], 7.75%; in test [5], 5.4%; in test [6] it was 44.9%.
Regarding `COc1cc(-c2nnc3n2NC=C(C(=O)O)S3)cc(OC)c1OC`, the growth inhibition in test [1] is 6.75%; in test [2], 2.45%; in test [3], -10.9%; in test [4], 5.45%; in test [5] it was 28.2%; in test [6], 21.8%.
In the case of `Nc1ccnc2cc(Cl)ccc12`, the growth inhibition is 17.4% in test [1]; 4.45% in test [2]; 3.3% in test [3]; 2.6% in test [4]; -4.05% in test [5]; 26.6% in test [6].

For the origin of these results see PubChem BioAssay (NCI).
